Assay results reported in PubChem BioAssay (EPA / NIEHS).
The source made the active and inactive calls. Rule for the calls: active = hit-call score of the fitted dose curve at least 0.9, where 1 is the maximum; inactive = score below 0.9.

Key:
[1] = read-out: Cyclin D2 (CCND2), CCND2 (gene 894); assay: LTEA_HepaRG_CCND2: Life Technologies and Expression Analysis (LTEA) Assay for Cyclin D2 (CCND2) using HepaRG (AID 2283449); conditions: mRNA level, 48 h; actives raise or lower the signal
Method in brief: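 Read-out is CCND2 mRNA level measured by qRT-PCR in human HepaRG liver cells and normalised to three housekeeping genes. Chemicals were applied for 48 h at up to 100 uM, with gain or loss fitted relative to 0.5% DMSO.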

[2] = read-out: Cyclin Dependent Kinase Inhibitor 1A (CDKN1A), CDKN1A (gene 1026); assay: LTEA_HepaRG_CDKN1A: Life Technologies and Expression Analysis (LTEA) Assay for Cyclin Dependent Kinase Inhibitor 1A (CDKN1A) using HepaRG (AID 2283450); conditions: mRNA level, 48 h; actives raise or lower the signal
Method in brief: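 Differentiated human HepaRG cells, pre-cultured 48 h, were exposed in duplicate for 48 h in serum-free induction medium to eight half-log concentrations up to 100 uM (0.5% DMSO). CDKN1A mRNA was measured by qRT-PCR, normalized to ACTB/GAPDH/POLR2A, bidirectionally fitted versus DMSO.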

[3] = read-out: Cyclin D1 (CCND1), CCND1 (gene 595); assay: LTEA_HepaRG_CCND1: Life Technologies and Expression Analysis (LTEA) Assay for Cyclin D1 (CCND1) using HepaRG (AID 2283451); conditions: mRNA level, 48 h; actives raise or lower the signal;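 for AC50: TaqMan qRT-PCR transcript level normalised to ACTB GAPDH and POLR2A housekeeping genes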
Method in brief: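 Differentiated human HepaRG cells in serum-free induction medium were exposed 48 h to eight half-log concentrations up to 100 uM in 0.5% DMSO; mRNA quantified by TaqMan qRT-PCR, normalized to ACTB, GAPDH, POLR2A, fitted bidirectionally versus DMSO.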

[4] = read-out: catalase (CAT), CAT (gene 847); assay: LTEA_HepaRG_CAT: Life Technologies and Expression Analysis (LTEA) Assay for catalase (CAT) using HepaRG (AID 2283452); conditions: mRNA level, 48 h; actives raise or lower the signal;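 for AC50: TaqMan qRT-PCR signal normalized to ACTB GAPDH and POLR2A housekeeping genes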
Method in brief: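 Expression of CAT was quantified by TaqMan qRT-PCR with ACTB/GAPDH/POLR2A normalization after 48 h chemical exposure of HepaRG. Eight-point half-log series, top 100 uM, in 0.5% DMSO; gain or loss fitted against vehicle.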

[5] = read-out: flavin-containing dimethylaniline monooxygenases 3 (FMO3), FMO3 (gene 2328); assay: LTEA_HepaRG_FMO3: Life Technologies and Expression Analysis (LTEA) Assay for flavin-containing dimethylaniline monooxygenases 3 (FMO3) using HepaRG (AID 2283453); conditions: mRNA level, 48 h; actives raise or lower the signal;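 for AC50: FMO3 transcript by TaqMan qRT-PCR normalized to ACTB GAPDH and POLR2A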
Method in brief: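 HepaRG, 48 h exposure, 8-pt half-log series from 100 uM, 0.5% DMSO vehicle, duplicates; FMO3 transcript by Fluidigm TaqMan qRT-PCR, housekeeping-normalized; gain/loss fit vs DMSO.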

[6] = read-out: Cytochrome P450 (CYP1A1), CYP1A1 (gene 1543); assay: LTEA_HepaRG_CYP1A1: Life Technologies and Expression Analysis (LTEA) Assay for Cytochrome P450 (CYP1A1) using HepaRG (AID 2283454); conditions: mRNA level, 48 h; actives raise or lower the signal
Method in brief: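 Differentiated HepaRG cells in serum-free induction medium were exposed in duplicate for 48 h to eight half-log concentrations up to 100 uM in 0.5% DMSO. CYP1A1 mRNA was quantified by TaqMan qRT-PCR, normalized to ACTB, GAPDH and POLR2A.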

[7] = read-out: CFLAR gene, CFLAR (gene 8837); assay: LTEA_HepaRG_CFLAR: Life Technologies and Expression Analysis (LTEA) Assay for CFLAR gene using HepaRG (AID 2283455); conditions: mRNA level, 48 h; actives raise or lower the signal
Method in brief: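 HepaRG, 48 h exposure, 8-pt conc-response (100 uM top, half-log), 0.5% DMSO vehicle, duplicates. CFLAR expression by qRT-PCR; ACTB/GAPDH/POLR2A normalization; gain or loss fit vs DMSO baseline.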

[8] = read-out: Forkhead box O1 (FOXO1), FOXO1 (gene 2308); assay: LTEA_HepaRG_FOXO1: Life Technologies and Expression Analysis (LTEA) Assay for Forkhead box O1 (FOXO1) using HepaRG (AID 2283456); conditions: mRNA level, 48 h; actives raise or lower the signal
Method in brief: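 Readout is FOXO1 transcript level by multiplexed qRT-PCR against three housekeeping genes, curve-fitted in both directions relative to 0.5% DMSO vehicle. Human HepaRG cultures received chemicals for 48 h, up to 100 uM in half-log steps.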

[9] = read-out: growth arrest and DNA damage 45 (GADD45A), GADD45A (gene 1647); assay: LTEA_HepaRG_GADD45A: Life Technologies and Expression Analysis (LTEA) Assay for growth arrest and DNA damage 45 (GADD45A) using HepaRG (AID 2283458); conditions: mRNA level, 48 h; actives raise or lower the signal
Method in brief: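 Differentiated HepaRG cells were exposed in duplicate for 48 h in serum-free induction medium to 8-point half-log concentrations up to 100 uM in 0.5% DMSO. GADD45A mRNA was measured by TaqMan qRT-PCR, normalized to ACTB, GAPDH and POLR2A, with bidirectional fitting versus DMSO.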

[10] = CEETOX_H295R_TESTO: CeeTox H295R High-throughput Steroidogenesis Assay for Testosterone (TESTO) (AID 2283457); conditions: actives raise or lower the signal
Experimental: CEETOX_H295R is a cell-based, multiplexed-readout assay that uses H295R, a human adrenal gland cell line, with measurements taken at 48 hours after chemical dosing in a 96-well plate.CEETOX_H295R_TESTO is one of 23 assay component(s) measured or calculated from the CEETOX_H295R assay. It is designed to make measurements of hormone induction, a form of inducible reporter, as detected with […] by HPLC-MS-MS technology.Data from the assay component CEETOX_H295R_TESTO was analyzed into 1 assay endpoint. This assay endpoint, CEETOX_H295R_TESTO, was analyzed with bidirectional fitting relative to DMSO as the negative control and baseline of activity. Using a type of inducible reporter, gain or loss-of-signal activity using HPLC-MS-MS was used to understand synthesis of Testosterone in H295R cell line at 48hr of chemical exposure. To generalize the intended target to other relatable targets, this assay endpoint is annotated to the steroid hormone intended target family, where the subfamily is androgens.
Cell culture and media preparation procedures were conducted in accordance with OECD Test No. 456 guidelines, with minor modifications. H295R cells (ATCC CRL-2128) were expanded for 5 passages and frozen in batches in liquid nitrogen. Prior to the steroidogenesis assay, H295R cells were thawed and passed at least 4 times. The maximum passage was 10. Cells were maintained in a 1:1 mixture of DMEM/F12 supplemented with 5ml/L ITS+ Premix (BD Bioscience) and 12.5 ml/L Nu-Serum (BD Bioscience). After seeding cells into 96-well plates at 50-60% confluency, cells were allowed to adhere overnight. […] Test chemicals were incubated for 48 hours, then the medium was removed and split into 2 vials containing approximately 75uL each, and stored at -80 C prior to hormone analysis. For steroid quantification, media samples were shipped to OpAns, LLC (Durham, NC) on dry ice, and samples were thawed to room temperature prior to liquid-liquid extraction. Steroid hormones were extracted from media samples using methyl tertbutyl ether (MTBE). An extra derivatization with dansyl chloride was included for estrogen (estrone and estradiol) detection only. Steroid hormones were separated by HPLC, eluted using a reverse phase C18 gradient with electrospray positive ionization, followed by quantification by tandem mass spectrometry (MS/MS). Data were acquired on a MassHunter Workstation Acquisition version B03.01 (Agilent Technologies, Inc.) and processed using MassHunter Quantitative Analysis for QQQ. Accuracy was determined for each hormone analyte from 3 standards to determine upper and lower limits of quantification (ULOQ and LLOQ, respectively) using a 7-point standard curve. Precision and accuracy of the extraction and quantification methods were calculated as the percent relative standard deviation (%RSD) of the spiked standards and percent spiked standard recovered, respectively. […] Test medium was removed following chemical exposure, and cell viability was evaluated in the same wells by MTT. MTT procedures were as follows: after removal of test medium, 500 uL of 0.5 mg/ml of 3-[4,5-dimethylthiazol-2-y]2,5-diphenyltetrazoliumbromide solution was added to the cells. Following a 4-hour incubation at 37 C and 5% CO2 to allow formazan-crystal formation, the MTT solution was removed and blue formazan salt crystals were solubilized using 500uL anhydrous isopropanol with shaking for 20 minutes. Absorbance was read at 570 and 650nm using a Packard Fusion microplate reader. Background correction of absorbance units was used to determine percent change relative to controls. […] When a test chemical reduced cell viability to 20% - 70%, the test chemical was diluted 10-fold and re-evaluated, but if cell viability was <20%, then the test chemical was diluted 100-fold and re-evaluated. Test chemical dilutions were made until cell viability was >/=70%. MTT assays were also conducted for duplicates of all concentrations of chemicals tested in concentration-response studies. […]

Measured: AC50

CCCCCCCCO
not listed: [10]
inactive: all other assays above

Fc1ccccc1[C@@H](F)COC1CCC(Nc2ncnc3[nH]ncc23)CC1 (stereo not given in full)
active: [2] 31.8 µM | [3] 86.4 µM | [4] 37.3 µM | [5] 31.9 µM | [6] 94.7 µM | [8] 82.1 µM
inactive: [1] | [7] | [10] | [9]

O=C(CCCCCCCCc1cccnc1)N1CCC(C=C(c2ccccc2)c2ccccc2)CC1
inactive: [1] | [3] | [7]
active: [2] 27 µM | [4] 22.5 µM | [5] 29.6 µM | [6] 32.6 µM | [8] 12.4 µM | [9] 26.9 µM

O=C(O)c1cc(N=Nc2ccc(S(=O)(=O)Nc3ccccn3)cc2)ccc1O
active: [6] 35.8 µM
not listed: [10]
inactive: all other assays above

O=C(NS(=O)(=O)/C=C/c1ccccc1)c1ccc(F)cc1Cl
active: [6] 50 µM
not listed: [10]
inactive: all other assays above

COCCOc1cc2cc(C(=O)NC3CCN(C(C)C)CC3)n(CC(=O)Nc3ccc(Cl)cn3)c2cn1
inactive: [1] | [2] | [8] | [9]
active: [3] 45 µM | [4] 45 µM | [5] 53.3 µM | [6] 2.09 µM | [7] 31.4 µM

O=C1OC(=O)C2C3C=CC(C3)C12 (stereo not given)
active: [6] 84.5 µM
not listed: [10]
inactive: all other assays above

C1=CCCC=CCCC=CCC1
not listed: [10]
inactive: all other assays above

CCOC(=O)CC(CC(=O)OCC)(OC(C)=O)C(=O)OCC
active: [6] 70.5 µM
not listed: [10]
inactive: all other assays above

Cc1ccc(N)cc1O
active: [6] 26.4 µM
inactive: all other assays above

COc1ccc2sc(C(=O)Nc3nnn[nH]3)c(OC(C)C)c2c1
active: [2] 50 µM | [3] 13.1 µM | [4] 81.3 µM | [5] 10.9 µM | [6] 35.3 µM | [7] 25.2 µM | [8] 19.9 µM | [9] 31.4 µM
inactive: [1]

CNS(=O)(=O)c1cc(C(=O)N2CCC(CCN3C4CCC3CC(n3c(C)nc5ccccc53)C4)(c3cccc(F)c3)CC2)c(Cl)cc1F (stereo not given)
active: [2] 31 µM | [4] 15.6 µM | [5] 24.2 µM
inactive: all other assays above

O=C(O)c1cccc(N(Cc2cccnc2)c2ccc(OC(F)F)c(OC(F)F)c2)c1
active: [1] 0.00643 µM | [6] 50 µM
inactive: all other assays above

O=c1[nH]c2ccc(S(=O)CCN3CCC(Cc4ccc(F)cc4)CC3)cc2o1 (stereo not given)
active: [4] 67.3 µM | [5] 72.9 µM | [6] 59 µM
not listed: [10]
inactive: all other assays above
